From PubChem BioAssay (NCATS)
Results filed as inconclusive are left out. Calls of active or inactive are those of the source. Calls come from the whole dose curve; as a rule, active = well fitted curve in the direction sought with a large enough effect; inconclusive = small, poorly fitted or top-dose-only effect, or another doubt; inactive = no such curve, though single readings can be large; an effect the other way counts as inactive or inconclusive.

Experiment: MultiTox-Fluor Cytotoxicity Assay - LYMP1-003 - Dead Cells (AID 961);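 note: cells exposed to compound for 16 h at 37 °C; nearly all actives have a fitted effect of over 70% in size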
Details: LYMP1-003 lymphoblastoid cells, dead-cell protease fluorescence; series mostly up to 92.2 µM
In short: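 Acute toxicity is scored as increased dead-cell protease activity in human lymphoblastoid LYMP1-003 cells after 16 h compound exposure in complete culture medium. Activity is normalized to DMSO basal and 15 uM tetraoctylammonium bromide as full response.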

Compound	outcome
Cc1occc(=O)c1O	inactive
CC1=CC(=O)CC(C)(C)C1(O)/C=C/C(C)=C\C(=O)O (configuration not stated)	inactive
COS(C)(=O)=O	inactive

Experiment: MultiTox-Fluor Cytotoxicity Assay - LYMP1-003 - Live Cells (AID 962);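 note: cells exposed to compound for 16 hours at 37 °C; cytotoxic hits lower the live-cell protease signal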
Details: LYMP1-003 lymphoblastoid cells, MultiTox-Fluor live-cell protease fluorescence; series mostly up to 92.2 µM
In short: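 Cells plated at 2500 per well and incubated 5 hr; compounds added and incubated 16 hr at 37 C; MultiTox-Fluor reagent added for 60 min at room temperature; fluorescence of liberated AFC measured at 405/510 nm.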

Compound	outcome
Cc1occc(=O)c1O	inactive
CC1=CC(=O)CC(C)(C)C1(O)/C=C/C(C)=C\C(=O)O (configuration not stated)	inactive
COS(C)(=O)=O	inactive

Experiment: Cell Viability - LYMP1-003 - Assay at 24 hr (AID 963)
Details: LYMP1-003 lymphoblastoid cell viability; series mostly up to 92.2 µM
In short: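 Acute toxicity in LYMP1-003 lymphoblastoid cells: 24 hr compound treatment at 37 C, ATP measured with CellTiter-Glo after 30 min at room temperature. AC50 derived by fitting the Hill equation to qHTS titrations.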

Compound	outcome
Cc1occc(=O)c1O	inactive
CC1=CC(=O)CC(C)(C)C1(O)/C=C/C(C)=C\C(=O)O (configuration not stated)	inactive
COS(C)(=O)=O	inactive

Experiment: Cell Viability - LYMP1-003 - Assay at 40 hr (AID 964); note: nearly all actives have a fitted effect of over 60% in size
Details: LYMP1-003 lymphoblastoid viability; series mostly up to 92.2 µM
In short: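 This qHTS cytotoxicity screen treats human lymphoblastoid cells (LYMP1-003) with compounds for 40 hr and quantifies cellular ATP via luciferase luminescence.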

Compound	outcome
Cc1occc(=O)c1O	inactive
CC1=CC(=O)CC(C)(C)C1(O)/C=C/C(C)=C\C(=O)O (configuration not stated)	inactive
COS(C)(=O)=O	inactive

Experiment: Cell Viability - LYMP2-003 (AID 965);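 note: cells exposed to compounds for 24 h before reading; nearly all actives have a fitted effect of over 50% in size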
Details: LYMP2-003 lymphoblastoid cell viability; series mostly up to 92.2 µM
In short: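 Human lymphoblastoid LYMP2-003 cells, 2500/well, exposed to compounds for 24 h at 37 C in complete medium. Viability read as intracellular ATP by CellTiter-Glo luminescence; AC50 from Hill-equation fits of qHTS concentration-response data.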

Compound	outcome
Cc1occc(=O)c1O	inactive
CC1=CC(=O)CC(C)(C)C1(O)/C=C/C(C)=C\C(=O)O (configuration not stated)	inactive
COS(C)(=O)=O	inactive

Experiment: Cell Viability - LYMP2-004 (AID 966); note: nearly all actives have a fitted effect of over 65% in size
Details: LYMP2-004 lymphoblastoid cell viability, qHTS; series mostly up to 92.2 µM
In short: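 Acute toxicity is scored as a concentration-dependent drop in intracellular ATP, quantified by luciferase luminescence, in human lymphoblastoid cells exposed to compound for 24 hr. AC50 derives from Hill-equation modelling.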

Compound	outcome
Cc1occc(=O)c1O	inactive
CC1=CC(=O)CC(C)(C)C1(O)/C=C/C(C)=C\C(=O)O (configuration not stated)	inactive
COS(C)(=O)=O	inactive

Experiment: Cell Viability - LYMP2-005 (AID 967)
Details: LYMP2-005 lymphoblastoid cell viability; series mostly up to 92.2 µM
In short: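 Human lymphoblastoid LYMP2-005 cells, 2,500 per well in complete medium, rested 5 h at 37C then compound-treated 24 h at 37C. Intracellular ATP read by CellTiter-Glo luminescence after 30 min at room temperature; AC50 from Hill-equation fits of concentration-response data.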

Compound	outcome
Cc1occc(=O)c1O	inactive
CC1=CC(=O)CC(C)(C)C1(O)/C=C/C(C)=C\C(=O)O (configuration not stated)	inactive
COS(C)(=O)=O	inactive

Experiment: Cell Viability - LYMP2-009 (AID 968); note: nearly all actives have a fitted effect of over 55% in size
Details: LYMP2-009 lymphoblastoid cell viability; series mostly up to 92.2 µM

Compound	outcome
Cc1occc(=O)c1O	inactive
CC1=CC(=O)CC(C)(C)C1(O)/C=C/C(C)=C\C(=O)O (configuration not stated)	inactive
COS(C)(=O)=O	inactive

Experiment: Cell Viability - LYMP2-011 (AID 969); note: nearly all actives have a fitted effect of over 60% in size
Details: LYMP2-011 lymphoblastoid cells viability; series mostly up to 92.2 µM
In short: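 Acute toxicity is scored as a concentration-dependent drop in intracellular ATP of a human lymphoblastoid line after 24 hr treatment. Values are AC50s modeled with the Hill equation.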

Compound	outcome
Cc1occc(=O)c1O	inactive
CC1=CC(=O)CC(C)(C)C1(O)/C=C/C(C)=C\C(=O)O (configuration not stated)	inactive
COS(C)(=O)=O	inactive

Experiment: Cell Viability - LYMP2-013 (AID 970); note: nearly all actives have a fitted effect of over 55% in size
Details: LYMP2-013 lymphoblastoid cells viability; series mostly up to 92.2 µM
In short: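 Acute toxicity was measured in human lymphoblastoid cells (2500/well) exposed to compound titrations for 24 hr, with ATP luminescence (CellTiter-Glo) as read-out and AC50 fitted by Hill equation.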

Compound	outcome
Cc1occc(=O)c1O	inactive
CC1=CC(=O)CC(C)(C)C1(O)/C=C/C(C)=C\C(=O)O (configuration not stated)	inactive
COS(C)(=O)=O	inactive

Experiment: Cell Viability - LYMP2-015 (AID 971); note: nearly all actives have a fitted effect of over 55% in size
Details: LYMP2-015 lymphoblastoid cell viability; series mostly up to 92.2 µM
In short: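 Acute toxicity was scored as a concentration-dependent drop in intracellular ATP in lymphoblastoid cells after 24 hr compound exposure in complete medium. Detection used CellTiter-Glo luciferase luminescence.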

Compound	outcome
Cc1occc(=O)c1O	inactive
CC1=CC(=O)CC(C)(C)C1(O)/C=C/C(C)=C\C(=O)O (configuration not stated)	inactive
COS(C)(=O)=O	inactive

Experiment: Cell Viability - LYMP2-017 (AID 972); note: nearly all actives have a fitted effect of over 55% in size
Details: LYMP2-017 lymphoblastoid cell viability; series mostly up to 92.2 µM
In short: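 Steps: plate 2500 lymphoblastoid cells per well; incubate 5 hr at 37 C; add compound across a concentration series and incubate 24 hr at 37 C; add CellTiter-Glo and read luminescence after 30 min at room temperature; fit Hill curves for AC50.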

Compound	outcome
Cc1occc(=O)c1O	inactive
CC1=CC(=O)CC(C)(C)C1(O)/C=C/C(C)=C\C(=O)O (configuration not stated)	inactive
COS(C)(=O)=O	inactive

Experiment: Cell Viability - LYMP2-019 (AID 973); note: nearly all actives have a fitted effect of over 55% in size
Details: LYMP2-019 lymphoblastoid cell line viability; series mostly up to 92.2 µM
In short: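 Cells plated at 2500/well and allowed 5 hr at 37 C before compound addition. After 24 hr incubation, CellTiter-Glo reagent was added, plates sat 30 min at room temperature, and luminescence was recorded.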

Compound	outcome
Cc1occc(=O)c1O	inactive
CC1=CC(=O)CC(C)(C)C1(O)/C=C/C(C)=C\C(=O)O (configuration not stated)	inactive
COS(C)(=O)=O	inactive

Experiment: Cell Viability - LYMP2-021 (AID 974)
Details: LYMP2-021 lymphoblastoid cells viability; series mostly up to 92.2 µM
In short: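 Concentration-response cytotoxicity in a human lymphoblastoid line: 24 hr treatment at 37 C in complete culture medium, tetraoctylammonium bromide as positive control, luminescent ATP quantitation as viability measure.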

Compound	outcome
Cc1occc(=O)c1O	inactive
CC1=CC(=O)CC(C)(C)C1(O)/C=C/C(C)=C\C(=O)O (configuration not stated)	inactive
COS(C)(=O)=O	inactive
